# Experiments:
# Test in all cases: DAPPL (digital affinity profiling via proximity ligation, sequencing); 10 mM Tris-HCl pH 7.5, 50 mM NaCl, 1 mM DTT, 4% glycerol, room temperature, 30 min; GST-TFs on glutathione beads, 16-mer random dsDNA library, 0.1% formaldehyde crosslink after washing; high values mean tight binding
# FLI1 = molecular target: T1, FLI1 (Homo sapiens, UniProt Q01543 1-452); conditions: protein: recombinant; tags: N-terminal GST; dsDNA, one strand shown
# T1 sequence: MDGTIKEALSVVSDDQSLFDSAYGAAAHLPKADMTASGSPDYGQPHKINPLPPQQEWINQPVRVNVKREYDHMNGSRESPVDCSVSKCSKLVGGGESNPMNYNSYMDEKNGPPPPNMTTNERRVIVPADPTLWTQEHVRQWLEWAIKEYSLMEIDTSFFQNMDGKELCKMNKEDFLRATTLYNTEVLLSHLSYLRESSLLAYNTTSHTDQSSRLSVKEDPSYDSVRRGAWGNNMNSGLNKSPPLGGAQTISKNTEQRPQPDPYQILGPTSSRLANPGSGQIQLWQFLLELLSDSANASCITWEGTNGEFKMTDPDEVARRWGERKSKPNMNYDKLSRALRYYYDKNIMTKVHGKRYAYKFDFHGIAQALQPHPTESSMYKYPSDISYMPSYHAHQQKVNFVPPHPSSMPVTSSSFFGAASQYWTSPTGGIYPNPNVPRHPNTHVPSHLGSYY
# How it was run: (§1)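 A tag-only sample was pooled with DNA-barcoded human transcription factors that had been expressed in yeast as GST fusions and captured on glutathione beads. The pools were incubated for 30 min at room temperature with 200 nmole of a random double-stranded 16-mer DNA library in Tris/NaCl/DTT/glycerol buffer, then washed, crosslinked with 0.1% formaldehyde, proximity-ligated (BsaI/T4 ligase, 1 h, 37 °C), PCR-amplified and sequenced on an Illumina NextSeq500. Binding signal is each hexamer's read frequency for a factor divided by its frequency for the tag-only sample.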
# ELK1 = molecular target: T2, ELK1 (Homo sapiens, UniProt P19419 1-428); conditions: protein: recombinant; tags: N-terminal GST; dsDNA, one strand shown
# T2 sequence: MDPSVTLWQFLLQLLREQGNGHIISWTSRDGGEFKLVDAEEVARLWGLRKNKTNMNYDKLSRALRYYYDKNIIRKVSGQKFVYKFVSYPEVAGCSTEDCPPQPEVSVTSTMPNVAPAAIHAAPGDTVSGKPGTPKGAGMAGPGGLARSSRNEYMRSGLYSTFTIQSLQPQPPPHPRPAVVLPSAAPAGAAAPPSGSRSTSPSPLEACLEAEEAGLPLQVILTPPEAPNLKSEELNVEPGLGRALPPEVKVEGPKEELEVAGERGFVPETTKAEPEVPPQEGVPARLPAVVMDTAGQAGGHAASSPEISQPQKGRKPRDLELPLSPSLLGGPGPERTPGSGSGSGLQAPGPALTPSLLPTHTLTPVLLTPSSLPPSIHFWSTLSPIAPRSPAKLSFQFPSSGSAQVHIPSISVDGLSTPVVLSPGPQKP
# How it was run: as §1
# GABPA = molecular target: T3, GABPA (Homo sapiens, UniProt Q06546 1-454); conditions: protein: recombinant; tags: N-terminal GST; dsDNA, one strand shown
# T3 sequence: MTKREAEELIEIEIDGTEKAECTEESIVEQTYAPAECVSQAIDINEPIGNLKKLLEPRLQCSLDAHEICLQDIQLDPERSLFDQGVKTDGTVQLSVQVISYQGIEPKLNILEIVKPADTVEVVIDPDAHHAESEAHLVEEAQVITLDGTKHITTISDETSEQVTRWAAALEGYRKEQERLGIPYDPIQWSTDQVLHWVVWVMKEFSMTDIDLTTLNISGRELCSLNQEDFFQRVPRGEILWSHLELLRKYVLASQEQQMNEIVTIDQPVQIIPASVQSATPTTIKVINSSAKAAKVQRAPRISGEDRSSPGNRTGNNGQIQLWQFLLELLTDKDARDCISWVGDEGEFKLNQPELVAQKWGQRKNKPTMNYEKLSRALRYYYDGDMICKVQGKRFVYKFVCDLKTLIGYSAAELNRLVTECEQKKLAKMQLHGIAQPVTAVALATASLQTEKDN
# How it was run: as §1
# ERG = molecular target: T4, ERG (Homo sapiens, UniProt P11308 1-479); conditions: protein: recombinant; tags: N-terminal GST; dsDNA, one strand shown
# T4 sequence: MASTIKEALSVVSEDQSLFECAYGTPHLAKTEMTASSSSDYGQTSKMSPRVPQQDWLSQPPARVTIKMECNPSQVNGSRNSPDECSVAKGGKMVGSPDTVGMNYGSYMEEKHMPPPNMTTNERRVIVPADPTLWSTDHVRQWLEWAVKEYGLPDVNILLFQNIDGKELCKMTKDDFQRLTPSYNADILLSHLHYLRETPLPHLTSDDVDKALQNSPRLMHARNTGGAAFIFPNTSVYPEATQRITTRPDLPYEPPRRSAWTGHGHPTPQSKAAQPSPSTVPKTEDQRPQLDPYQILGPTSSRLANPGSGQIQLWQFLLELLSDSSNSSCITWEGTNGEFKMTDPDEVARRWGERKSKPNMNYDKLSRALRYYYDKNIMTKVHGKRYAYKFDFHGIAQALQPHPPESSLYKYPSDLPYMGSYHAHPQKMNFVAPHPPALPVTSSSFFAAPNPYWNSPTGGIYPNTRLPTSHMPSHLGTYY
# How it was run: as §1
# ELF1 = ELF1 (Homo sapiens, UniProt P32519 1-619); conditions: protein: recombinant; tags: N-terminal GST; dsDNA, one strand shown
# ELF1, sequence (P32519 whole entry): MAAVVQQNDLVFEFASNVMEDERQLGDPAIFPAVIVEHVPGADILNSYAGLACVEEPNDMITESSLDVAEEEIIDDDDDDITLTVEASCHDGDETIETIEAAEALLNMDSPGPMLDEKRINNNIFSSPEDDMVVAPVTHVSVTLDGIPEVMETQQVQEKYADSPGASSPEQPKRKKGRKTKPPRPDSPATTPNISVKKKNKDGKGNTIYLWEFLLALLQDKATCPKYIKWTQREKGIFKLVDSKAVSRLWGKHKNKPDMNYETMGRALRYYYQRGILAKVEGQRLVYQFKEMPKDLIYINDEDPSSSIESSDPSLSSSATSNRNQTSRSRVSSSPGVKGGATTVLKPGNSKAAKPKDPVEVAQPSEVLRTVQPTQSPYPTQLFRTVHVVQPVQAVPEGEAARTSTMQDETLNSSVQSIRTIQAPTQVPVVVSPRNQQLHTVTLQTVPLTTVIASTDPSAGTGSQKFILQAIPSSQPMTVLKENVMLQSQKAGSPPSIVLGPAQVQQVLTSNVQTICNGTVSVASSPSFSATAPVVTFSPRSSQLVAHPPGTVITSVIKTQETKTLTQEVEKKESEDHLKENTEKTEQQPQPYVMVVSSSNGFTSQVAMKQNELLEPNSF
# How it was run: as §1
# EHF = molecular target: T5, EHF (Homo sapiens, UniProt Q9NZC4 1-300); conditions: protein: recombinant; tags: N-terminal GST; dsDNA, one strand shown
# T5 sequence: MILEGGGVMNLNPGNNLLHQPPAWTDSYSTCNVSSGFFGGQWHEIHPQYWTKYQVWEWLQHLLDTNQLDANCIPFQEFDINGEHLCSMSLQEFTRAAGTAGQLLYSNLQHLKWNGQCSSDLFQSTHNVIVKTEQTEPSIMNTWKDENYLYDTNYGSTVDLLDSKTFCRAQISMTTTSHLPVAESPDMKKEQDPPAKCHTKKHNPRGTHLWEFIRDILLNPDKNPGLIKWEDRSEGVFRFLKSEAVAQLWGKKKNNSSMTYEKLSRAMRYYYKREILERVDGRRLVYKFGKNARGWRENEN
# How it was run: as §1
# SPIB = SPIB (Homo sapiens, UniProt Q01892 1-262); conditions: protein: recombinant; tags: N-terminal GST; dsDNA, one strand shown
# SPIB, sequence (Q01892 whole entry): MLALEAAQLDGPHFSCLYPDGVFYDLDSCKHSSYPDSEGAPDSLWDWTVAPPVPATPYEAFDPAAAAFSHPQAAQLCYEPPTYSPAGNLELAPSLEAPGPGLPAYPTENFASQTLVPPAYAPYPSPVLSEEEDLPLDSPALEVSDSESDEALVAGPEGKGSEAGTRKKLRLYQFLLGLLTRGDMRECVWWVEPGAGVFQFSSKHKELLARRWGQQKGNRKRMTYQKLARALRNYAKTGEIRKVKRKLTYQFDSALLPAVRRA
# How it was run: as §1
# ELK3 = molecular target: T6, ELK3 (Homo sapiens, UniProt P41970 1-407); conditions: protein: recombinant; tags: N-terminal GST; dsDNA, one strand shown
# T6 sequence: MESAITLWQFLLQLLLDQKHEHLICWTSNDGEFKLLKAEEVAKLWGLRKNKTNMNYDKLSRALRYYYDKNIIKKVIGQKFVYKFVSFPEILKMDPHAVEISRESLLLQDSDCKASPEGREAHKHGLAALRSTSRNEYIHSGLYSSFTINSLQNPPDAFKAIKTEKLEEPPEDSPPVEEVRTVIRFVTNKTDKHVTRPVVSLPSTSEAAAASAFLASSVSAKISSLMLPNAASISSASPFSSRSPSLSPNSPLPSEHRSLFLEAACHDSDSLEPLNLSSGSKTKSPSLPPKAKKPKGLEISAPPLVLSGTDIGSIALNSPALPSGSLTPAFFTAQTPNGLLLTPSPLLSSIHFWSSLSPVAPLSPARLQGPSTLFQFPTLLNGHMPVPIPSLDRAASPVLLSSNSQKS
# How it was run: as §1
# FEV = molecular target: T7, FEV (Homo sapiens, UniProt Q99581 1-238); conditions: protein: recombinant; tags: N-terminal GST; dsDNA, one strand shown
# T7 sequence: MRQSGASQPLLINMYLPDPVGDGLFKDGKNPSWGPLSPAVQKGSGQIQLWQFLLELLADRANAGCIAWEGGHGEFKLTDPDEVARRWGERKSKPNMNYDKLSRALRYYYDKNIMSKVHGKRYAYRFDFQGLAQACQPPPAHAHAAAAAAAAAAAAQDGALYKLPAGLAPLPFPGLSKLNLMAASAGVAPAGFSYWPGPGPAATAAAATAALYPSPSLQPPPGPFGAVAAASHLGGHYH
# How it was run: as §1
# ETV5 = ETV5 (Homo sapiens, UniProt P41161 1-510); conditions: protein: recombinant; tags: N-terminal GST; dsDNA, one strand shown
# ETV5, sequence (P41161 whole entry): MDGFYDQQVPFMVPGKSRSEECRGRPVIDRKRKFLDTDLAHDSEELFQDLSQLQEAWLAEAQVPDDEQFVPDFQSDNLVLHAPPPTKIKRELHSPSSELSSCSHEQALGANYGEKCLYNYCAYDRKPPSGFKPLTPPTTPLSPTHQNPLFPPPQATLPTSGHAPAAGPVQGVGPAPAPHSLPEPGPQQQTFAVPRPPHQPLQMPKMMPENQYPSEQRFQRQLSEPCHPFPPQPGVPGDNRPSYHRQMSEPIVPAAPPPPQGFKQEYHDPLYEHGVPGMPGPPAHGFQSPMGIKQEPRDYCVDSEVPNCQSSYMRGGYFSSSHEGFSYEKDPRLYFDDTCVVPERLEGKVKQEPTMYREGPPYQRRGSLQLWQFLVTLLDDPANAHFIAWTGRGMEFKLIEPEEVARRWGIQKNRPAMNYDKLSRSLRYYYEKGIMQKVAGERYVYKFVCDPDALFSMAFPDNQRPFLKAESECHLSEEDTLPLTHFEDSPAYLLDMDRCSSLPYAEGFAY
# How it was run: as §1
# HSF1 = HSF1 (Homo sapiens, UniProt Q00613 1-529); conditions: protein: recombinant; tags: N-terminal GST; chain copies: 3; dsDNA, one strand shown
# HSF1, sequence (Q00613 whole entry): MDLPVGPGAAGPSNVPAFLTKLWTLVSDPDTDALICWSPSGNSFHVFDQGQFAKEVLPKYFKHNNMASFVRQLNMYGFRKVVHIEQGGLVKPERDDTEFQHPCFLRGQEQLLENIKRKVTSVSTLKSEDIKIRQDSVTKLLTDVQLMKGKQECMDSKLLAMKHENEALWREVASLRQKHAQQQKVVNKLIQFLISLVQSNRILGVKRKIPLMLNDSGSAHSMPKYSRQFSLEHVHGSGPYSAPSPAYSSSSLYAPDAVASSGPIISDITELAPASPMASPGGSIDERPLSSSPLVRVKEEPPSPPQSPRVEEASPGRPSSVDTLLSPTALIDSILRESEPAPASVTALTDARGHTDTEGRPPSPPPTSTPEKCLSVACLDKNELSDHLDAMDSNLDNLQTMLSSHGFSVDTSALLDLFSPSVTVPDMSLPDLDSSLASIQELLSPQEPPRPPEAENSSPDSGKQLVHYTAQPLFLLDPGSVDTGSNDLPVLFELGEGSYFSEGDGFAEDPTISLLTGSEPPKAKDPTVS
# How it was run: as §1
# SPIC = molecular target: T8, SPIC (Homo sapiens, UniProt Q8N5J4 1-248); conditions: protein: recombinant; tags: N-terminal GST; dsDNA, one strand shown
# T8 sequence: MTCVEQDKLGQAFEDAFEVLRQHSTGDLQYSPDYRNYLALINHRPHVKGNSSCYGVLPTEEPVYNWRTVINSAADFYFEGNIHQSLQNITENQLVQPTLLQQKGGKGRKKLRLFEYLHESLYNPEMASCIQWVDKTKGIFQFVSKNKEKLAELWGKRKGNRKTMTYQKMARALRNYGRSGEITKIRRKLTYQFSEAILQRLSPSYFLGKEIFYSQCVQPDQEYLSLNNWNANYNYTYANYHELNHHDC
# How it was run: as §1
# ELF4 = ELF4 (Homo sapiens, UniProt Q99607 1-663); conditions: protein: recombinant; tags: N-terminal GST; dsDNA, one strand shown
# ELF4, sequence (Q99607 whole entry): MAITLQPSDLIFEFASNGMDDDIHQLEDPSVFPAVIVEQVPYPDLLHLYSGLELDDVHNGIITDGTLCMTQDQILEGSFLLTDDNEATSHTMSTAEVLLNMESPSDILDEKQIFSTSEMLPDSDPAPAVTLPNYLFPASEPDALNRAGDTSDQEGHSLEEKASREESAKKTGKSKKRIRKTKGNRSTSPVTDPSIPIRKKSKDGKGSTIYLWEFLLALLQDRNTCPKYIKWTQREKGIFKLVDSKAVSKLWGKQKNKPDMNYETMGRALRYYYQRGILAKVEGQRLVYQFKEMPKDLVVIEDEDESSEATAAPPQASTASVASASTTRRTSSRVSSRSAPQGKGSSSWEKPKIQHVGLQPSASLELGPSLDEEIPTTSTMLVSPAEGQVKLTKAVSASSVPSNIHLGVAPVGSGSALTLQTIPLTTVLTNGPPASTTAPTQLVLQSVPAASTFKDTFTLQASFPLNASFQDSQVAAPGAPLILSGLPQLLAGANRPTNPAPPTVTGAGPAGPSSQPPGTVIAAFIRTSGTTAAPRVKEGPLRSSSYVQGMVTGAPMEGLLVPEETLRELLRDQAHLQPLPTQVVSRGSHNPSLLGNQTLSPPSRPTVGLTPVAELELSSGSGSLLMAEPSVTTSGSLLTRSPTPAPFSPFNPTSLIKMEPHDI
# How it was run: as §1
# ELK4 = molecular target: T9, ELK4 (Homo sapiens, UniProt P28324-2 1-405); conditions: protein: recombinant; tags: N-terminal GST; dsDNA, one strand shown
# T9 sequence: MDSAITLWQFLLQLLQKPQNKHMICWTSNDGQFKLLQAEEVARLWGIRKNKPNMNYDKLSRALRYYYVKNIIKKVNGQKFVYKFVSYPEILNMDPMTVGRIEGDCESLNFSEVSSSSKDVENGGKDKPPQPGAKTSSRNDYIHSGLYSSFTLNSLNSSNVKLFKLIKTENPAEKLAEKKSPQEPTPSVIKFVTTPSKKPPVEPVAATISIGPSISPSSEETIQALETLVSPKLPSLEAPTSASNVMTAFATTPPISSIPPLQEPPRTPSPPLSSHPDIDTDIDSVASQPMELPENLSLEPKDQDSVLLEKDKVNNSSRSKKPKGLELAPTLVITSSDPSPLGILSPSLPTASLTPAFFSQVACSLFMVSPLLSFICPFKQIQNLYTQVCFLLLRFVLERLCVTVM
# How it was run: as §1
# ETV2 = molecular target: T10, ETV2 (Homo sapiens, UniProt O00321 1-342); conditions: protein: recombinant; tags: N-terminal GST; dsDNA, one strand shown
# T10 sequence: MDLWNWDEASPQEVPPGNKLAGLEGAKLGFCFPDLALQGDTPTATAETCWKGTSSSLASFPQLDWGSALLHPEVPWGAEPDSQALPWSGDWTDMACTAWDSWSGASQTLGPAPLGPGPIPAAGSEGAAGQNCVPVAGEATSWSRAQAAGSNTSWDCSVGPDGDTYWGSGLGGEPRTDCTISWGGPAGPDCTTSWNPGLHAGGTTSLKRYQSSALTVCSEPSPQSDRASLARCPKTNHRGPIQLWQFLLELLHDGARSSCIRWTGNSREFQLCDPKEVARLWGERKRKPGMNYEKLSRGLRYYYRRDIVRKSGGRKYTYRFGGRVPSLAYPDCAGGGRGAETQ
# How it was run: as §1
# ELF3 = molecular target: T11, ELF3 (Homo sapiens, UniProt P78545 1-371); conditions: protein: recombinant; tags: N-terminal GST; dsDNA, one strand shown
# T11 sequence: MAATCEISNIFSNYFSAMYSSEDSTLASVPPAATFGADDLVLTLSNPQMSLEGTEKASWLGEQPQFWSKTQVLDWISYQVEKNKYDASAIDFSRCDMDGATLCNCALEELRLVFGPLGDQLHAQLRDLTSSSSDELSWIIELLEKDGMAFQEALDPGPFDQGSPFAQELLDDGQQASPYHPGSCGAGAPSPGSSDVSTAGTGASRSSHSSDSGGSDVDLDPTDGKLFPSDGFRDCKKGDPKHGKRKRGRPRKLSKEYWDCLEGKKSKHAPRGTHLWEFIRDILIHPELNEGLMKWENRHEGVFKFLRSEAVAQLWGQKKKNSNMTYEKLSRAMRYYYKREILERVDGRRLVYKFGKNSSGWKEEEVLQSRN
# How it was run: as §1
# CRX = CRX (Homo sapiens, UniProt O43186 1-299); conditions: protein: recombinant; tags: N-terminal GST; dsDNA, one strand shown
# CRX, sequence (O43186 whole entry): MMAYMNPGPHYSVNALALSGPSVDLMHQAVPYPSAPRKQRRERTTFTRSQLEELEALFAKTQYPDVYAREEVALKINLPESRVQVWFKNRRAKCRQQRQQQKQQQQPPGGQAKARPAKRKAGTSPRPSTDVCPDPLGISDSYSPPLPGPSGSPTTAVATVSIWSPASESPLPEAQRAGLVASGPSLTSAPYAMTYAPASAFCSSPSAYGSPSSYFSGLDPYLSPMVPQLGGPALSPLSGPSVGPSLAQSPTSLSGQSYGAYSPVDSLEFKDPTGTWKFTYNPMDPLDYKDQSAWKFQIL
# How it was run: as §1
# ETV1 = ETV1 (Homo sapiens, UniProt P50549 1-477); conditions: protein: recombinant; tags: N-terminal GST; dsDNA, one strand shown
# ETV1, sequence (P50549 whole entry): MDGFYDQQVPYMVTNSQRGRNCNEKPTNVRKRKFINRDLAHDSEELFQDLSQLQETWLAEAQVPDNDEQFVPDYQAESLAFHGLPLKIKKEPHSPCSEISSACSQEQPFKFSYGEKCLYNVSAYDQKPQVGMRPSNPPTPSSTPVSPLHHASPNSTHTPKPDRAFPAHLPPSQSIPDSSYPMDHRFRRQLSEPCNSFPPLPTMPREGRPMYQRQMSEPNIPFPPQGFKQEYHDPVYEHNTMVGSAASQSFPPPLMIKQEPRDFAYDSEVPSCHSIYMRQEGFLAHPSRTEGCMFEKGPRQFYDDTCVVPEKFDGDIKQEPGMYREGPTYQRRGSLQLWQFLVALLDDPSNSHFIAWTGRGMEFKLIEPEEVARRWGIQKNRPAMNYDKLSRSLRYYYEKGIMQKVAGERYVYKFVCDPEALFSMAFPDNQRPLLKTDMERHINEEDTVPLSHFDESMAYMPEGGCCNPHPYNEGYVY
# How it was run: as §1
sequence,measurement,setting,value
CGAGCA,binding signal,FLI1,"1.17 fold enrichment (6-mer frequency, TF over GST control)"
same,binding signal,ELK1,"1.18 fold enrichment (6-mer frequency, TF over GST control)"
same,binding signal,GABPA,"1.18 fold enrichment (6-mer frequency, TF over GST control)"
same,binding signal,ERG,"1.13 fold enrichment (6-mer frequency, TF over GST control)"
same,binding signal,ELF1,"1.14 fold enrichment (6-mer frequency, TF over GST control)"
same,binding signal,EHF,"1.05 fold enrichment (6-mer frequency, TF over GST control)"
same,binding signal,SPIB,"1.16 fold enrichment (6-mer frequency, TF over GST control)"
same,binding signal,ELK3,"1.14 fold enrichment (6-mer frequency, TF over GST control)"
same,binding signal,FEV,"1.16 fold enrichment (6-mer frequency, TF over GST control)"
same,binding signal,ETV5,"1.1 fold enrichment (6-mer frequency, TF over GST control)"
same,binding signal,HSF1,"1.38 fold enrichment (6-mer frequency, TF over GST control)"
same,binding signal,SPIC,"1.1 fold enrichment (6-mer frequency, TF over GST control)"
same,binding signal,ELF4,"1.13 fold enrichment (6-mer frequency, TF over GST control)"
same,binding signal,ELK4,"1.17 fold enrichment (6-mer frequency, TF over GST control)"
same,binding signal,ETV2,"1.34 fold enrichment (6-mer frequency, TF over GST control)"
same,binding signal,ELF3,"1.29 fold enrichment (6-mer frequency, TF over GST control)"
same,binding signal,CRX,"1.04 fold enrichment (6-mer frequency, TF over GST control)"
same,binding signal,ETV1,"1.11 fold enrichment (6-mer frequency, TF over GST control)"
